# Test results from the supplement of paper PMC8728848.
# This excerpt belongs to a sample that is enriched for the strongest signals.
# Experiments:
# Experiment in all cases: glycan array binding signal (z-score within array); higher = stronger binding
# Conditions in all cases: glycan notation: IUPAC condensed, linker removed
# [1] = target: GlcNAc6S(b1-3)Gal(b1-4)GlcNAc
# How it was run: (§1)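 The binding signal is a Z-score computed within each array and averaged over linkers. Arrays of the same protein sequence at different concentrations or buffers were also averaged together. Data originate from 3228 arrays in the Consortium for Functional Glycomics database, kept only where the protein sequence was available.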
# [2] = target: Kdn(a2-3)Gal(b1-4)[Fuc(a1-3)]GlcNAc
# How it was run: as §1
# [3] = target: Man(a1-3)[Man(a1-6)]Man(a1-6)[Man(a1-3)]Man
# How it was run: as §1
# [4] = target: Neu5Ac(a2-3)Gal(b1-3)GlcNAc6S
# How it was run: as §1
# [5] = target: Neu5Ac(a2-3)Gal(b1-4)GlcNAc(b1-2)[Neu5Ac(a2-3)Gal(b1-4)GlcNAc(b1-6)]Man(a1-6)[Neu5Ac(a2-3)Gal(b1-4)GlcNAc(b1-2)Man(a1-3)][GlcNAc(b1-4)]Man(b1-4)GlcNAc(b1-4)GlcNAc
# How it was run: as §1
# [6] = target: Neu5Ac(a2-3)Gal(b1-4)GlcNAc(b1-3)Gal(b1-4)GlcNAc(b1-6)[Gal(b1-3)]GalNAc
# How it was run: as §1
# [7] = target: Neu5Ac(a2-3)Gal(b1-4)GlcNAc(b1-6)GalNAc
# How it was run: as §1
# [8] = target: Neu5Ac(a2-6)Gal(b1-4)GlcNAc(b1-3)Gal(b1-4)GlcNAc(b1-3)Gal(b1-4)GlcNAc(b1-2)Man(a1-3)[Neu5Ac(a2-6)Gal(b1-4)GlcNAc(b1-3)Gal(b1-4)GlcNAc(b1-3)Gal(b1-4)GlcNAc(b1-2)Man(a1-6)]GalNAc
# How it was run: as §1
# [9] = target: Neu5Ac(a2-6)Gal(b1-4)GlcNAc(b1-3)[Neu5Ac(a2-6)Gal(b1-4)GlcNAc(b1-6)]GalNAc
# How it was run: as §1
# [10] = target: Neu5Ac(a2-8)Neu5Ac(a2-3)[Gal(b1-3)GalNAc(b1-4)]Gal(b1-4)Glc
# How it was run: as §1
# [11] = target: Neu5Ac(a2-8)Neu5Gc(a2-3)Gal(b1-4)GlcNAc
# How it was run: as §1
binder,measurement,setting,value
PX9961K-bvu-480-28-480 (Bacteroides vulgatus) (protein) NKIPTTMAFRTVTDVDNAVNGLYDLMSGSGYYGAAMFAYGDMKGDDMQSSEESGVCNTCYMFNHRPNSLNAGSLWGRPFYILREAWNILNAIAEGKIESGDEKKLNALKGETMAVIALCQFDLTRCFGYPYTKDKGASLGAPLIDHLVGTYENPPRSTVAQAYDFIIETLEEAVTLMSEEKNNGRMNKYAARALLARIYLYHDDNRKAFDLADQLIKDADTSGSYALYPHEKYVAAWSVEAKFGSESFFEIANSVDDTPGRDSWGYLLNWYGYQKGFVTQKYAEQMLADPGDVRGHLLEENKYAGKTVWWLYKLRGTDLKTAPLECNNVVLRLSEVYLIAAEAGCKLGGDAAVQGLGYLNEIVKRGNPDNEVTMADYTLDRVLDERSKELVGEGHRFFDLLRNGKTIVRKGGYHLPSVDEEVDWDFYKCVLPIPEDQFIFSPEMEQNPGYPKN,glycan array binding signal (z-score),[1],1.58
same,glycan array binding signal (z-score),[2],-0.426
same,glycan array binding signal (z-score),[3],2.06
same,glycan array binding signal (z-score),[4],0.976
same,glycan array binding signal (z-score),[5],1.59
same,glycan array binding signal (z-score),[6],-0.074
same,glycan array binding signal (z-score),[7],-0.742
same,glycan array binding signal (z-score),[8],1.68
same,glycan array binding signal (z-score),[9],-0.532
same,glycan array binding signal (z-score),[10],-0.283
same,glycan array binding signal (z-score),[11],19.1
